The list is not random: actives were taken first. Their share in the collection is about 4.1%.
TRPM1 prom inh: reduces MITF-dependent TRPM1 promoter luciferase signal | SK-MEL-5 TRPM1 promoter luciferase, 24 h | inhibition, % at 12.5 µM | 330,000 compounds, 0.83% hits | AID 488899;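 active = mean inhibition across replicates of 60% or more, whatever share of single replicates reaches that level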
Shn3 3UTR inh: inhibitors of Schnurri-3 3'UTR reporter in osteoblasts; Clone20 osteoblast Shn3 3'UTR firefly luciferase, 24 h; 360,000 compounds, 0.52% hits; inhibition, % at 12.5 µM; AID 588674;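 active = mean inhibition of at least 75% with every replicate also reaching 75%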;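 note: 0% = median of neutral control wells and 100% = pilot-screen positive control compound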
Peg3 promoter: inhibitors of Peg3 promoter | HeLa PEG-Prom luciferase reporter, luminescence, overnight | inhibition, % at 20 µM | 360,000 compounds, 1.7% hits | AID 588405;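 active = inhibition of at least 50% at 20 µM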
TROY NFkB inh: inhibitors of TROY-dependent NF-kB signaling. Q293 LMP1-TROYcd NF-kB luciferase reporter, 4 h. inhibition, % at 10 µM. 360,000 compounds, 0.98% hits. AID 1347056;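 active = compounds whose plate-normalised and pattern-corrected inhibition of the luciferase reporter signal at the single screening dose is 50% or more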
TWEAK-Fn14 inh: TWEAK-Fn14 signaling inhibition. TWEAK-stimulated Fn14 reporter cells, luciferase luminescence, 8 h. AID 1159606. inhibition, % at 10 µM. 360,000 compounds, 2% hits; in the data active = inhibition above about 50%
EBV LMP1 NFkB: inhibitors of Epstein-Barr LMP1-induced NF-kappaB reporter | LMP1-induced NF-kappaB luciferase reporter cells, luminescence | inhibition, % at 12.5 µM | 350,000 compounds, 0.69% hits | AID 504558; in the data active = inhibition above about 41%;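 note: 0% = neutral control wells and 100% = reference inhibitor control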
Starred values were filed as active, the others as inactive.

CN1CCc2cc(O)cc3c2[C@H]1Cc1ccc(O)c(O)c1-3 was read as TRPM1 prom inh -12, Shn3 3UTR inh 6, Peg3 promoter 3, TROY NFkB inh -2, TWEAK-Fn14 inh 4 and EBV LMP1 NFkB -9.
For C[C@H]1O[C@@H](OC2CC[C@]3(C=O)[C@H]4CC[C@]5(C)[C@@H](C6=CC(=O)OC6)CC[C@]5(O)[C@@H]4CC[C@]3(O)C2)CC2OC(C)(C)OC21 (some centres not stated) the results were TRPM1 prom inh 67*, Shn3 3UTR inh 9, Peg3 promoter 107*, TROY NFkB inh 42, TWEAK-Fn14 inh 81* and EBV LMP1 NFkB 65*.
Screening COc1ccc2[nH]c(C)c(CCNCc3cc(OC)c4c(c3)OCO4)c2c1 returned TRPM1 prom inh -10, Shn3 3UTR inh 26, Peg3 promoter 4, TROY NFkB inh 64*, TWEAK-Fn14 inh 20 and EBV LMP1 NFkB 13.
For O=c1[nH]c2ccccc2n1C1CCN(C(c2cc3ccccc3o2)c2nnnn2Cc2ccccc2)CC1 (configuration not stated) the results were Shn3 3UTR inh 29, Peg3 promoter 93*, TROY NFkB inh 46 and TWEAK-Fn14 inh 76*.
CC12CC[C@H]3[C@@H](CCC4(O)C[C@H](O)CCC34/C=N/NC(=O)c3ccccc3Cl)C1(O)CCC2C1=CC(=O)OC1 (some centres not stated) was read as TRPM1 prom inh 25, Shn3 3UTR inh -1, Peg3 promoter 7, TROY NFkB inh 1, TWEAK-Fn14 inh -29 and EBV LMP1 NFkB -11.
CCc1ccc(N2C(=O)NC(=O)/C(=C\C=C\c3ccco3)C2=O)cc1 was read as TRPM1 prom inh 102*, Shn3 3UTR inh 39, Peg3 promoter 91*, TROY NFkB inh 5, TWEAK-Fn14 inh 5 and EBV LMP1 NFkB -8.
`Nc1ccc2ccc3cccc[n+]3c2c1` gave TRPM1 prom inh -10, Shn3 3UTR inh -21, Peg3 promoter 20, TROY NFkB inh 2, TWEAK-Fn14 inh 2 and EBV LMP1 NFkB -10.
Screening CCOC(=O)[C@]12Cc3cc(Cl)ccc3[C@H]1N(CC(=O)OC)C(=O)c1ccccc12 returned TROY NFkB inh 29 and TWEAK-Fn14 inh 80*.
For O=C(c1ccccc1F)N1C[C@H]2C[C@@H](C1)c1cccc(=O)n1C2 the results were Shn3 3UTR inh -8, Peg3 promoter 6, TROY NFkB inh -1, TWEAK-Fn14 inh -26 and EBV LMP1 NFkB -4.
`Cc1cc(C)cc(N2C(=O)NC(=O)/C(=C\C=C\c3ccco3)C2=O)c1` gave TRPM1 prom inh 94*, Shn3 3UTR inh 52, Peg3 promoter 67*, TROY NFkB inh 5, TWEAK-Fn14 inh 9 and EBV LMP1 NFkB -30.
For CC(CCN1CC1)=NNC(=O)Nc1cccc2ccccc12 the results were TRPM1 prom inh 5, Shn3 3UTR inh 2, Peg3 promoter -15, TROY NFkB inh 37, TWEAK-Fn14 inh 58* and EBV LMP1 NFkB 2.
`O=Cc1cn(Cc2ccccc2[N+](=O)[O-])c2ccccc12` gave TRPM1 prom inh -1, Shn3 3UTR inh 11, Peg3 promoter 21, TROY NFkB inh 28, TWEAK-Fn14 inh 43 and EBV LMP1 NFkB 4.
`Cc1cc(OCC(=O)N2CCC(C(=O)O)CC2)c2c3c(c(=O)oc2c1)CCCC3` gave TRPM1 prom inh -7, Shn3 3UTR inh 10, Peg3 promoter 8, TROY NFkB inh 0, TWEAK-Fn14 inh 1 and EBV LMP1 NFkB -10.
Screening COc1ccc2c(c1)/C(=C/c1cnc[nH]1)C(=O)N2 returned TRPM1 prom inh 35, Shn3 3UTR inh -10, Peg3 promoter 100*, TROY NFkB inh 21, TWEAK-Fn14 inh 11 and EBV LMP1 NFkB 88*.
`Cc1cccc(C)c1-n1nnnc1C(C1CC1)N1CCC2(CC1)C(=O)NCN2c1ccccc1` (configuration not stated) gave Shn3 3UTR inh -17, Peg3 promoter 30, TROY NFkB inh 75* and TWEAK-Fn14 inh 37.
CC/C(=N\Nc1ccccc1)c1c(O)n(-c2ccc(OC)cc2)c(=O)[nH]c1=O was read as TRPM1 prom inh 8, Shn3 3UTR inh 4, Peg3 promoter 18, TROY NFkB inh 3, TWEAK-Fn14 inh 2 and EBV LMP1 NFkB -37.
Screening Cc1ccccc1-n1c(O)c(/C=C2/C(c3ccccc3)=Nc3ccccc32)c(=O)[nH]c1=O returned TRPM1 prom inh -1, Shn3 3UTR inh -14, Peg3 promoter -43, TROY NFkB inh -30, TWEAK-Fn14 inh 56* and EBV LMP1 NFkB -9.
For CCCCN1C(=O)/C(=C/C=C/c2ccco2)C(=O)NC1=S the results were TRPM1 prom inh 3, Shn3 3UTR inh 9, Peg3 promoter 5, TROY NFkB inh 1, TWEAK-Fn14 inh 7 and EBV LMP1 NFkB -4.
`COc1cccc(C(c2nnnn2Cc2ccccc2)N2CCC(n3c(=O)[nH]c4ccccc43)CC2)c1OC` (configuration not stated) gave Shn3 3UTR inh -2, Peg3 promoter 73*, TROY NFkB inh 30 and TWEAK-Fn14 inh 39.
Screening O=C1NCN(c2ccccc2)C12CCN(C(c1cccs1)c1nnnn1-c1ccc3c(c1)OCCO3)CC2 (configuration not stated) returned Shn3 3UTR inh -1, Peg3 promoter 39, TROY NFkB inh 4 and TWEAK-Fn14 inh 15.
Cc1ccc(CN2C(=O)NC(=O)C3(Cc4c(nc5ccccn5c4=O)N4CCCCCC43)C2=O)cc1 (configuration not stated) was read as TRPM1 prom inh 20, Shn3 3UTR inh -5, Peg3 promoter 9, TROY NFkB inh 87*, TWEAK-Fn14 inh 30 and EBV LMP1 NFkB 4.
Screening CC(=O)C1C(N2CC2)CC2C3CCC4=CC(=O)CCC4(C)C3CCC21C (configuration not stated) returned TRPM1 prom inh 13, Shn3 3UTR inh 25, Peg3 promoter -7, TROY NFkB inh -2, TWEAK-Fn14 inh 5 and EBV LMP1 NFkB 7.
`O=C1/C(=C/c2ccccc2)C[C@@]2(O)[C@H]3Cc4ccc(O)c5c4[C@@]2(CCN3CC2CC2)C1O5` (some centres not stated) gave TRPM1 prom inh 109*, Shn3 3UTR inh 95*, Peg3 promoter 100*, TROY NFkB inh 64*, TWEAK-Fn14 inh 91* and EBV LMP1 NFkB 20.
Screening CCCCCN1C(=O)c2cc(OC)ccc2[C@@]2(C(=O)OCC)Cc3cc(Cl)ccc3[C@@H]12 returned TROY NFkB inh 52* and TWEAK-Fn14 inh 77*.
Screening O=C(N/N=C/c1c(O)n(C2CCCCC2)c(=S)[nH]c1=O)c1ccccc1O returned TRPM1 prom inh 11, Shn3 3UTR inh 1, Peg3 promoter -23, TROY NFkB inh -21, TWEAK-Fn14 inh -61 and EBV LMP1 NFkB 42*.
COc1ccc(-n2c(O)c(C(C)=NCCc3c[nH]c4ccccc34)c(=O)[nH]c2=O)cc1 was read as Shn3 3UTR inh 4, Peg3 promoter 11, TROY NFkB inh 10 and TWEAK-Fn14 inh 6.
Screening O=C(NCCN1CCOCC1)c1ccc(Cl)nc1Cl returned TRPM1 prom inh 4, Shn3 3UTR inh 4, Peg3 promoter 7, TROY NFkB inh 7, TWEAK-Fn14 inh -14 and EBV LMP1 NFkB -1.
